Assay outcomes as filed in PubChem.
Most compounds without a hit are left out; they make up all but 4% or so of the library.
Wnt bcat act: activates Wnt/beta-catenin signaling in a reporter cell assay | activator, plate reader | activation, % at 9.35 µM | actives 1.2% (n = 300,000) | AID 743398; in the data active = activation above about 30%, passing the limit was not always enough; inconclusive = no clear call, values can overlap the other calls;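 note: 0% = neutral control wells and 100% = positive control wells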
EBV LMP1 NFkB: inhibitors of Epstein-Barr LMP1-induced NF-kappaB reporter; inhibition, % at 12.5 µM; LMP1-induced NF-kappaB luciferase reporter cells, luminescence; actives 0.69% (n = 350,000); in the data active = inhibition above about 41%; inconclusive = no clear call, values can overlap the other calls;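 note: 0% = neutral control wells and 100% = reference inhibitor control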
TRPM1 prom inh: inhibitors of MITF-driven TRPM1 promoter in melanoma cells; SK-MEL-5 TRPM1 promoter luciferase, 24 h; inhibition, % at 12.5 µM; actives 0.83% (n = 330,000);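 active = mean inhibition across replicates of 60% or more, whatever share of single replicates reaches that level; inconclusive = some that reach 60%, reason not given; inactive = mean inhibition across replicates below 60%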
esBAF inh: SWI/SNF esBAF complex inhibition; actives 2% (n = 350,000); mouse ES cells, Bmi1-luciferase knock-in reporter, 24 h; 100% = twice the neutral-well signal; reporter increase, % at 12.5 µM; AID 602393; in the data active = activation above about 40%; inconclusive = no clear call, values can overlap the other calls;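 note: 0% = median of the plate's neutral control wells and 100% = double that signal; a rise in the Bmi1 reporter signal indicates esBAF inhibition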
MITF act: MITF TRPM1 promoter activation in melanoma cells | activation, % at 12.5 µM | SK-MEL-5 TRPM1-promoter luciferase, 24 h; % of positive control, neutral wells = 0 | actives 0.75% (n = 300,000) | AID 588334;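 active = mean activation of at least 80% with every replicate also reaching 80%; inconclusive = mean reaches 80% but some replicate falls short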;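 note: 0% = neutral control wells and 100% = parthenolide positive control wells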
C2C12 statin: suppression of simvastatin myotoxicity; actives 0.78% (n = 330,000); AID 602340; rescue of ATP level, % at 7.49 µM; C2C12 myotubes + simvastatin, ATP luminescence, 48 h; scaled: DMSO 0, geranylgeraniol control 100;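 active = mean ATP rescue above about 67%, or every replicate alone reaching that limit, limit read from the data, passing the limit was not always enough; inconclusive = no clear call, values can overlap the other calls; inactive = mean under the limit and some replicate under it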;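 note: myotubes were challenged with 10 µM simvastatin during compound exposure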
Numbers without * were called inactive; ? = inconclusive; . = no result shown.

SMILES	Wnt bcat act	EBV LMP1 NFkB	TRPM1 prom inh	esBAF inh	MITF act	C2C12 statin
Cc1cccc(-c2ccc([C@@H]3[C@H]4CN(C(=O)c5ccncc5)CCCCN4[C@H]3CO)cc2)c1	.	.	.	0	.	-1
CS(=O)(=O)c1ncc(Cl)c(C(=O)Nc2ccc(N3CCOCC3)cc2)n1	.	35	92*	.	-90	.
O=C(NC1CCCCC1)c1cc(-c2ccco2)on1	26	-24	-31	5	24	3
Clc1ccc(-c2nc3ccc(Br)cn3c2Cc2cccc(Cl)c2)cc1	13	.	.	?	.	-18
Cc1c(C(=O)Nc2ccc(Oc3ccccc3)cc2)sc2nc3n(c(=O)c12)CCC3	.	13	2	-10	0	-7
C[C@@H]1CN([C@H](C)CO)C(=O)c2cccc(NC(=O)c3nc4ccccc4s3)c2O[C@@H]1CN(C)C(=O)Nc1cccc2ccccc12	.	.	.	6	.	81*
COC(=O)[C@@]1(C)[C@H]2C(=O)N(Cc3ccccc3)C(=O)[C@H]2[C@H]2CN=C(SCc3ccc(Cl)cc3)N21	-1	70*	1	-5	-4	-6
Cc1ccc(NC(=O)COC(=O)c2c(C)nn(-c3ccccc3)c2C)cc1	-1	8	-3	-3	2	9
CC1CN(C(=O)CCC(=O)NCc2ccccc2)c2ccccc2O1 (stereo not drawn)	-2	-3	-1	-9	3	-6
CCOC(=O)c1c(NC(=O)C2C3C=CC(C3)C2C(=O)O)sc2c1CCC(CC)C2 (stereo not drawn)	-3	11	4	.	1	.
CCOC(=O)c1c(C)[nH]c(N=Nc2ccc(C)cc2C)c1C	4	-13	-59	28	61	-7
CC(=O)c1c(C)[nH]c(C(=O)OCc2cccc(C)c2)c1C	8	0	-11	54*	15	-41
CC(C)(C)OC(=O)NCc1ccc(NC(=O)c2nc[nH]c2C(=O)NCCCCCCNC(=O)c2[nH]cnc2C(=O)Nc2ccc(CNC(=O)OC(C)(C)C)cc2)cc1	-4	-6	5	-2	-3	-106
COc1ccc(C2C(C(=O)Nc3ccccc3)=C(C)Nc3nc(CCCO)nn32)cc1 (stereo not drawn)	.	5	0	-4	.	1
O=[N+]([O-])c1ccc(-[n+]2ccc3ccccc3c2)c([N+](=O)[O-])c1	-18	11	89*	15	-89	-20
O=C(NCC1CC1)c1cccc2c1C(=O)c1ccc(-c3ccc(OC(F)(F)F)cc3)cc1S2(=O)=O	-3	-8	13	-2	-10	-65
Cc1ccc(NC(=O)c2noc3c2CCCCC3)cc1	22	-16	-32	14	32	-28
CC(=O)c1sc(NC(=O)C2COc3ccccc3O2)nc1C (stereo not drawn)	36*	49*	.	-51	.	14
COc1ccc(NC(=O)CC2C(=O)N(c3cccc(OC)c3)C(=O)N2CCC(C)C)cc1 (stereo not drawn)	.	8	-5	2	10	93*
O=C(Nc1ccc2c(c1)OCO2)c1cc(-c2cccc(O)c2)on1	21	-16	-109	43*	115*	-4
COC(=O)c1cccc(CN2C(=O)C(C)Sc3ccc(C)cc32)c1 (stereo not drawn)	0	.	.	17	.	-13
COc1ccc(-c2cc(C(=O)NC(C)C)no2)cc1	.	-28	-110	.	105*	.
Cc1cc(C)c2c(N)c(C(=O)Nc3ccc([N+](=O)[O-])cc3)sc2n1	16	-14	-94	?	101*	-14
Cc1ccc(CN2C(=O)CC(Nc3ccc(N4CCOCC4)cc3)C2=O)cc1 (stereo not drawn)	-2	3	10	4	-7	0
Cc1cccc(NC(=S)NC(=O)c2oc3ccccc3c2C)n1	24	-26	-70	49*	72	-24
SMILES	Wnt bcat act	EBV LMP1 NFkB	TRPM1 prom inh	esBAF inh	MITF act	C2C12 statin
Cc1ccc(S(=O)(=O)c2cccc(S(=O)(=O)N3CCCC3)c2)cc1S(=O)(=O)N1CCCC1	5	6	.	3	?	90*
CC1(C)CC(=O)C=C(Nc2cccc(C(F)(F)F)c2)C1	1	.	.	-7	.	-1
c1ccc(CSc2nnc(-c3cccs3)o2)cc1	.	-18	-130	47*	134*	-3
O=c1[nH]c2ccccc2nc1/C=C/c1ccc(Cl)cc1	15	-37	-65	45*	66	120*
CC(=Nc1ccc(C)c(C)c1)C1=C(O)CSC1=O	.	-49	-120	51*	132*	3
CCOc1ccc(NC(=O)c2cccc3ccccc23)cc1	3	-19	-31	43*	.	-10
Cc1cnc(CN2CCc3c([nH]c4ccccc34)C2C2CCCCC2)[nH]1 (stereo not drawn)	1	14	-4	11	4	-14
CCC(=O)N1C[C@H](C)[C@@H](OC)CN(C)C(=O)c2cc(NS(C)(=O)=O)ccc2OC[C@@H]1C	.	.	.	4	.	0
CCOc1ccc(NC(=O)CSc2nnc(Cc3cccn3C)n2-c2ccc(OC)cc2)cc1	1	-5	10	-3	-9	-2
O=C(N/N=C\c1cn(-c2ccccc2)nc1-c1ccccc1)c1ccc(Br)o1	-2	-3	12	30	-13	-24
OC[C@@H]1CN(Cc2cccs2)C[C@H](n2cnc3c(N4CCN(c5ccccc5)CC4)ncnc32)O1	-2	.	.	0	.	4
CSc1ccccc1OCc1cc(C(=O)N(C)Cc2nonc2C)no1	21	-16	-142	65*	150*	-4
CCNc1nc(CN2CCOCC2)nc2sc3c(c12)CCC3	-3	65*	-2	0	3	1
CCOc1ccc(OCc2ccc(C(=O)N3CCOCC3)cc2)cc1	.	-3	-25	35	.	0
CC(C)N(C(=O)CSc1ncnc2sc(-c3ccccc3)cc12)C(C)C	.	16	-34	59*	35	-25
CCOc1ccc(NC(=O)CCc2c(C)nn(-c3ccc(N4CCCCC4)nn3)c2C)cc1	9	-10	-74	52*	79	5
O=C(Cn1ccc(C(F)(F)F)n1)Nc1cccc(S(=O)(=O)N2CCCCC2)c1	-1	53*	3	.	-3	.
O=C(O)c1ccc2oc(SCC(=O)N3CCCCC3)nc2c1	.	-7	-33	59*	.	.
CC(C)n1c(-c2ccco2)csc1=Nc1cccnc1	0	3	20	-37	-18	-6
C/C(=N\NC(=O)c1ccncc1)c1cccc(NC(=O)c2ccc(C(C)(C)C)cc2)c1	35*	-24	-41	38	37	-22
Cc1cccc(C(=O)NNS(=O)(=O)c2ccc(F)cc2)c1	0	-6	-1	42*	.	-1
O=C(NCc1cccnc1)/C(=C/c1ccc(-c2cccc(C(F)(F)F)c2)o1)NC(=O)c1ccccc1	-8	-1	6	6	0	7
Cn1ccsc1=NC(=O)c1ccc(Cl)c([N+](=O)[O-])c1	11	-30	-59	83*	56	-1
COc1ccc(/C=C/C(=O)NC(=S)N2CCN(c3ccccn3)CC2)cc1	3	.	.	.	.	.
COC(=O)c1cc(-c2c(C)nn(-c3ccccc3)c2C)n[nH]1	.	-7	-26	64*	29	-11
Nc1nonc1-n1nnc(C(=O)N/N=C/c2ccc(OCc3ccccc3F)cc2)c1CN1CCCCC1	5	3	-82	9	84*	-12
c1ccc2cc(C3OCC4(CCCC4)CO3)ccc2c1	0	-23	.	71*	.	-9
Cn1c2c(c3ccccc31)CCN=C2c1ccccc1	2	0	8	.	-9	.
COCCOc1ccc(C(F)(F)F)cc1NC(=O)c1ccc(C(F)(F)F)cc1	0	-1	4	.	-3	.
CC(C)C(OC(=O)CCCC(=O)Nc1nccs1)C(=O)NC1CCCCC1 (stereo not drawn)	-2	5	0	.	-2	.
